# ALR inh: inhibitors of human sulfhydryl oxidase ALR | purified ALR, DTT oxidation, H2O2 HRP-luminol luminescence | inhibition, % (concentration not given with the values) | actives 3.8% (n = 290,000);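 active = mean replicate inhibition above about 79%, with every replicate also reaching it, limit read from the data; inconclusive = only one of the two criteria met; inactive = mean below limit and not every replicate reaching it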
# Bfl-1 A1 inh: inhibitors of the anti-apoptotic protein A1, read as caspase activation | caspase activation, % (concentration not given with the values) | MEF A1-2A-BIM cells, Caspase-Glo 3/7 luminescence, 3 h; percent of clofoctol response, vehicle zero | actives 0.066% (n = 330,000);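 active = over half of replicate activation scores above 10%, or exactly half above 10 with the replicate mean above 10; inconclusive = replicate mean below 10 yet half the replicates above 10; inactive = over half of replicates below 10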
# SUMO Mot1 rescue: SUMOylation pathway inhibition by Mot1-301 growth rescue. S. cerevisiae Mot1-301 growth rescue, ATP luminescence, 38.5C; percent above DMSO median, 100 means doubled. growth rescue, % at 18.8 µM. actives 1% (n = 320,000);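 active = every valid replicate shows activation above 250% relative to neutral control wells; inactive = the rest, any valid replicate at or below 250%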;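 note: OY570 slx delta 5 strain wells were the positive control but not used for scaling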
# AHR act: human AHR activation | P35869 | AHR-responsive luciferase reporter cells, luminescence | activation, % at 5 µM | actives 2.5% (n = 320,000) | AID 2796; in the data active = activation above about 47%;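 note: 0% = vehicle wells and 100% = reference agonist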
# Efflux pump inh: blocks antifungal efflux pumps in multiplex yeast assay; S. cerevisiae Candida pump triplex, Nile Red efflux; inhibition, % at 10 µM; actives 0.44% (n = 330,000);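 active = plate passing quality check with inhibition over a set limit, or well fluorescence over plate mean plus 4 SD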;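 note: Nile Red retained in pooled yeast measured as flow cytometry median fluorescence; 0% = buffer negative control and 100% = Enniatin B positive control; higher means more Nile Red kept so more efflux inhibition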
# VLA-4 inh: inhibition in a human VLA-4 binding assay; P13612; VLA-4 expressing cells, ligand binding flow cytometry; inhibition, % (about 7 µM as worked out from the volumes in the protocol); actives 0.2% (n = 330,000); AID 2557; in the data active = inhibition above about 50%
# The depositor's hits bear a star; i = inactive; ? = inconclusive; / = not tested or not shown. Sampled rows, rich in hits. Any-hit rate of the full collection: about 7.2%.
SMILES,ALR inh,Bfl-1 A1 inh,SUMO Mot1 rescue,AHR act,Efflux pump inh,VLA-4 inh
COc1ccc(/C=C2\Oc3cc(OCC(=O)N4CCC(C(=O)O)CC4)ccc3C2=O)c(OC)c1OC,91*,1,-9,0,0,25
Cc1noc(C)c1COC(=O)CCN1c2ccccc2Sc2ccccc21,93*,1,/,0,0,5
CN(C)c1ccc(C(C(=O)NC2CCCC2)N(C(=O)c2ccco2)C2CC2)cc1 (stereo not drawn),99*,0,-9,1,0,8
O=[N+]([O-])c1ccc(O)c(C=Nc2ccc3nc(-c4ccccc4)[nH]c3c2)c1,-15,-5,51,67*,0,6
Oc1cc(-c2ccccc2)c2ccccc2c1,99*,0,5,4,0,18
CCN(C(=O)c1ccc2c(=O)n3c(nc2c1)CCCCC3)c1ccccc1C,3,4,-24,3,0,-2
CCC1=C(c2ccc(C)cc2)S(=O)(=O)N=C1N1CCC(C(=O)NCCCN2CCCCC2)CC1,-5,0,-14,-2,0,19
COc1ccc(Nc2cc(C)c3c(O)cccc3n2)cc1,84*,-2,-1,1,0,14
COc1ccc(NC(=O)COC(=O)c2ccc(-n3cnnn3)cc2)c([N+](=O)[O-])c1,-3,0,-3,-1,0,-7
COc1ccc2cc(C(=O)C3CCCN(C(=O)c4cncs4)C3)ccc2c1 (stereo not drawn),-21,0,279,59*,0,0
O=C(NCC1CCCO1)C1CCN(S(=O)(=O)c2cccc3cccnc23)CC1 (stereo not drawn),/,/,/,2,0,8
CCCNC(=S)Nc1ccccc1,90*,0,4,0,0,7
Cn1c(SCc2nc3ccccc3c(=O)[nH]2)nc2ccccc21,1,-1,-22,61*,0,3
Cc1[nH]c2ccccc2c1N=Nc1ccccc1F,99*,-1,30,51*,0,2
O=C(CSc1ncnc2nc[nH]c12)c1ccc([N+](=O)[O-])cc1,93*,-1,-39,-1,0,3
CN(Cc1c(C(=O)N/N=C/c2cccs2)nnn1-c1nonc1N)c1ccccc1,4,-1,10,1,0,0
Cc1cc(=O)oc2cc(NC(=O)c3cc([N+](=O)[O-])ccc3N3CCOCC3)ccc12,2,1,-21,8,0,5
NNC(=O)c1ccc(CSc2nc3ccccc3s2)cc1,-16,-2,-5,23,0,14
CC(C)CCn1nnnc1C(C(C)C)N1CCC(C(N)=O)CC1 (stereo not drawn),-3,0,8,-3,0,25
CN(C)CCSc1nc(N)c2c3c(sc2n1)CN(C)CC3,99*,0,-12,5,0,-3
O=C(Nc1ccc(F)cc1)N1CCc2ccccc2C1,-5,-8,6,69*,0,-11
Cc1ccc2nsnc2c1NC(=O)c1cncc(Br)c1,-31,1,4,8,0,3
COc1ccccc1CN1CC(C(=O)N(Cc2cnn(C)c2)C(C)C)CCC1=O (stereo not drawn),-1,0,2,-1,0,7
Oc1c(N=Nc2ccccn2)ccc2ccccc12,-13,-7,12,68*,0,-6
COc1ccc2nc(NC(=O)CSC3=NCCS3)sc2c1,98*,0,/,2,0,4
SMILES,ALR inh,Bfl-1 A1 inh,SUMO Mot1 rescue,AHR act,Efflux pump inh,VLA-4 inh
CC(Sc1ccc(Cl)cc1)C(=O)Nc1ccc2c(c1)OCO2 (stereo not drawn),-6,-1,220,10,0,-10
CC(Sc1ccc2c(c1)OCCO2)C(=O)Nc1ccc(N2CCOCC2)cc1 (stereo not drawn),99*,0,98,0,0,2
CCSc1nnc2c(n1)[nH]c1c(C)cccc12,1,-2,14,53*,0,-6
COc1ccccc1Nc1nc(-c2cccc([N+](=O)[O-])c2)cs1,-3,-1,20,79*,0,-2
Cc1ccc(SC/C(O)=C(\C#N)c2nc3ccccc3s2)cc1,72,-1,2,7,0,25
CCC(C)c1ccc(S(=O)(=O)N2CCN3CCCC3C2)cc1 (stereo not drawn),-25,1,-10,1,0,-14
O=c1c2cc(O)c(O)cc2oc2cc(O)c(C3OC(CO)C(O)C(O)C3O)c(O)c12 (stereo not drawn),99*,0,-10,1,0,24
O=C(c1ccccc1C(=O)N1CCN(c2ccccc2F)CC1)N1CCN(c2ccccc2F)CC1,4,0,10,11,0,7
NC(=O)c1cc(Cl)ccc1OCC(=O)Nc1ccc2c(c1)OCO2,2,0,-4,51*,0,10
CCn1c(-c2ccc3[nH]c(C)c(C)c3c2)n[nH]c1=S,98*,0,-4,-2,0,-5
O=C(CNC(=O)c1cccs1)c1ccc([N+](=O)[O-])cc1,2,-1,4,78*,0,-12
CSc1cnc2c(=O)n(C)c(=O)[nH]c2n1,1,-1,-5,1,0,4
COc1cc(C(=O)CSc2nccn2C)cc(OC)c1OC,22,0,16,47*,0,14
Cc1ccc(-c2n[nH]c(=S)n2/N=C/c2c(C)[nH]n(-c3ccccc3)c2=O)cc1,98*,0,-14,11,0,-5
CC(C)(C)CN1CCN(CC#Cc2ccccc2)CC1CCO (stereo not drawn),/,-1,66,59*,0,-4
COc1ccc2nc(N=NC3=C(O)CC(C)(C)CC3=O)sc2c1,-11,0,37,46,0,-4
c1ccc(C2Nc3ccccc3-c3nc4ccccc4n32)cc1 (stereo not drawn),1,1,/,41,0,i
Cc1n[nH]c(=O)nc1Nc1ccc(O)cc1,89*,0,31,7,0,8
CCN(CCCNC(=O)CN(C)S(=O)(=O)c1ccc2c(c1)CCC(=O)N2)c1cccc(C)c1,96*,1,-2,3,0,9
S=c1nc(NCc2cccc(Cl)c2)c2ccccc2[nH]1,/,0,-15,8,0,-4
Cc1ccc2c(C(=O)CN3CCN(C4CCCCC4)CC3)c(C)[nH]c2c1,-10,1,0,19,0,5
CN(C)/C=C1/Oc2c(ccc3ccccc23)C1=O,-8,-1,-5,66*,0,3
CC(=O)Nc1ccc(NC(=O)c2sc(-c3ccccc3)nc2C)cc1,/,0,-6,2,-1,2
CC(=O)Nc1cccc(OCCCNC(=O)c2ccc(C(C)(C)C)cc2)c1,-7,0,-22,47*,0,2
CC1=CC(C)[C@H](/C=N/n2c(=O)[nH]c3c([nH]c4ccc(Br)cc43)c2=O)C(C)C1 (stereo partly drawn),9,1,-22,17,0,1

# Assay outcomes as filed in PubChem BioAssay.
